Assay [1] is described as follows: qHTS assay for small molecule agonists of the p53 signaling pathway (AID 651631; calls by dose curve; note: nearly all actives have a fitted effect of over 15% in size; note: potency is the fitted concentration of half-maximal effect). Put shortly: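 Read-out is beta-lactamase FRET fluorescence measured 2 h after substrate addition at room temperature, in HCT-116 cells with a p53 response element-driven reporter exposed to compounds for 16 h at 37 °C.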
(In qHTS, concentration-response curves come from the screen itself.)

Assay [2] is described as follows: qHTS assay for small molecules that induce genotoxicity in human embryonic kidney cells expressing luciferase-tagged ATAD5 (AID 651632). Note: nearly all actives have a fitted effect of over 15% in size. Note: potency is the fitted concentration of half-maximal effect. Put shortly:
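Increased luciferase signal from ATAD5-tagged reporter cells indicates DNA-damage-driven ATAD5 induction. HEK293T cells are treated for 16 hr at 37C before detection with Amplite.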

Assay [3] in a line: qHTS assay for small molecule agonists of the p53 signaling pathway - cell viability (AID 651633; calls by dose curve;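 note: p53RE-bla HCT reporter cells with a stable beta-lactamase p53 reporter; series mostly up to about 83 µM; nearly all actives have a fitted effect of over 30% in size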). In a few lines: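 p53RE-bla cells, seeded at 4,000 per well and rested 5 h at 37 C/5% CO2, received compounds in DMSO for 16 h at 37 C. CellTiter-Glo was then added, and luminescence was read after 30 min at room temperature to gauge cytotoxicity.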
Assay [4] is described as follows: qHTS assay for small molecules that induce genotoxicity in human embryonic kidney cells expressing luciferase-tagged ATAD5 - cell viability (AID 651634; calls by dose curve; note: nearly all actives have a fitted effect of over 25% in size). In a few lines: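 Cytotoxicity counterscreen in HEK293T cells bearing an ATAD5-luciferase reporter: live-cell protease activity measured by CellTiter-Fluor fluorescence after 15.5 hr compound exposure.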
Assay [5] is described as follows: qHTS assay for small molecule disruptors of the mitochondrial membrane potential - cell viability (AID 720634; calls by dose curve;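 note: human HepG2 liver cancer cells; series mostly up to about 83 µM; nearly all actives have a fitted effect of over 20% in size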). In a few lines:
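After overnight attachment at 37 C, HepG2 cells received compound or DMSO vehicle for 1 hr. Viability is then taken from ATP-driven luminescence following a 30 min room-temperature CellTiter-Glo step.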

Assay [6] in a line: qHTS assay for small molecule disruptors of the mitochondrial membrane potential (AID 720635). Note: potency is the fitted concentration of half-maximal effect. In a few lines: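 HepG2 cells (2,000/well) attached overnight at 37C, then took compound for 1 hr at 37C, 5% CO2. Mito-MPS dye was added for 30 min; fluorescence was read at 490/535 nm (monomers) and 540/590 nm (aggregates).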
A short description of assay [7]: qHTS assay to test for compound auto fluorescence at 590 nm (red) in HepG2 cells (AID 720674). In a few lines:
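Rose Bengal sodium served as the red fluorophore standard. HepG2 monolayers (overnight attachment, MEM with 10% FBS) were exposed to test compounds for 1 hr at 37 C and read at Ex 540/Em 590 nm.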

A short description of assay [8]: qHTS assay to test for compound auto fluorescence at 535 nm (green) in HepG2 cells (AID 720675).
Assay [9] can be described thus: qHTS assay to test for compound auto fluorescence at 460 nm (blue) in HEK293 cells (AID 720678). Put shortly: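 Auto fluorescence in the blue band was quantified as triamterene equivalency. HEK293 cells were seeded at 2,000/well, dosed after a 4-5 hr attachment, and kept overnight at 37C before the 405/460 nm reading.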
Assay [10] can be described thus: qHTS assay to test for compound auto fluorescence at 590 nm (red) in HEK293 cells (AID 720679). Put shortly: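 Autofluorescence equivalency to Rose Bengal sodium, 540/590nm, in HEK293 cells exposed overnight to 23 nL compound per well.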

Unmarked numbers belong to inactive results. Records with an inconclusive call do not appear. Active and inactive are the calls of the source. Unless noted, calls come from the whole dose curve; as a rule, active = well fitted curve in the direction sought with a large enough effect in the repeat runs; inconclusive = weak or mixed curves; inactive = no such curve, though single readings can be large; an effect the other way counts as inactive or inconclusive.

`O=c1[nH][nH]c2ccccc12`: the Potency result in assay [1], in [2], in [3], in [4], in assay [5] and in [6] was “inactive” throughout. For the same compound, the Potency entry in assay [9] is “inactive”. Besides, the compound was called inactive in assay [7], in assay [8] and in assay [10].

In the case of `CCCCCCCCCCCC(=O)OCC`, the Potency result in [1], in assay [2], in assay [3], in assay [4], in assay [5] and in [6] was “inactive” throughout. Besides, the Potency entry in assay [9] is “inactive”. Also, the compound was called inactive in assay [7], in assay [8] and in assay [10].

Consider `COc1ccc(C(=O)c2ccc(C)cc2)c(O)c1`, for which the Potency entry in assay [1], in assay [2], in assay [3], in assay [4], in assay [5] and in assay [9] was “inactive” throughout. In addition, the Potency in assay [6] is 61.8 µM (active). Moreover, the call in assay [7], in [8] and in [10] was inactive.

With `O=[N+]([O-])c1cccc(I)c1`, the Potency result in [1], in assay [2], in [3], in assay [4], in assay [5] and in assay [6] was “inactive” in each case. In assay [9], the Potency entry was “inactive”. The outcome in assay [7], in assay [8] and in assay [10] was inactive.

As for `O=C1CCCN1CCO`, the Potency result in [1], in assay [2], in assay [3], in [4], in assay [5] and in [6] was “inactive” throughout. Also, the Potency entry in assay [9] was “inactive”. Moreover, the compound was classed as inactive in assay [7] and in assay [10].

Turning to `O=C(OC1C[C@H]2CC[C@@H](C1)[N+]21CCCC1)C(O)(c1ccccc1)c1ccccc1` (stereo partly specified), the Potency entry in [1], in assay [2], in assay [3], in [4], in assay [5] and in assay [6] was “inactive” throughout. In assay [9], the Potency result was “inactive”. Besides, the compound was called inactive in assay [7], in assay [8] and in [10].

On to `O=Cc1ccc([N+](=O)[O-])cc1`, for which the Potency entry in assay [1], in assay [2], in [3], in assay [4], in assay [5] and in assay [6] was “inactive” throughout. Besides, the Potency entry in assay [9] is “inactive”. Further, the compound was called inactive in assay [7], in assay [8] and in [10].

For `C(/C=C/C=C/Nc1ccccc1)=Nc1ccccc1`, the Potency result in assay [1], in assay [2], in assay [3], in assay [4], in [5] and in assay [6] was “inactive” each time. The Potency entry in [9] was “inactive”. For the same compound, the compound was called inactive in assay [7], in assay [8] and in [10].

Turning to `CC(O)C(C)O` (stereo unspecified), the Potency entry in assay [1], in assay [2], in assay [3], in assay [4], in [5] and in assay [6] was “inactive” in each case. Moreover, in assay [9], the Potency result is “inactive”. The result in assay [7], in [8] and in assay [10] was inactive.

Regarding `CCC(CC)C(=O)O`, the Potency result in assay [1], in [2], in assay [3], in assay [4], in assay [5] and in assay [6] was “inactive” in each case. The Potency result in [9] was “inactive”. Further, the outcome in assay [7], in [8] and in assay [10] was inactive.

`CC1(C)[C@@H]2CC[C@]3(C2)[C@@H]1C(=O)CCC3(C)C`: the Potency entry in [1], in assay [2], in assay [3], in assay [4], in assay [5] and in assay [6] was “inactive” in each case. Further, the call in [7], in assay [8] and in assay [10] was inactive.

On to `CNc1ccccc1`, for which the Potency result in assay [1], in assay [2], in [3], in assay [4], in assay [5] and in assay [6] was “inactive” throughout. Further, the Potency result in assay [9] was “inactive”. For the same compound, the call in [7], in [8] and in assay [10] was inactive.

As to `O=C1C=CCCC1`, the Potency entry in [1], in assay [2], in [3], in assay [4], in assay [5] and in [6] was “inactive” throughout. The Potency result in assay [9] is “inactive”. Further, the compound was classed as inactive in [7], in assay [8] and in assay [10].

On to `O=C1OC(=O)C2CC=CCC12` (stereo unspecified), for which the Potency entry in [1], in assay [2], in assay [3], in [4], in assay [5] and in assay [6] was “inactive” in each case. Moreover, the call in assay [7], in [8] and in assay [10] was inactive.

For `CC(C)CCCCCCCOC(=O)c1ccc(C(=O)OCCCCCCCC(C)C)c(C(=O)OCCCCCCCC(C)C)c1`, the Potency entry in [1], in assay [2], in assay [3], in assay [4], in assay [5] and in assay [6] was “inactive” each time. Moreover, the Potency entry in assay [9] was “inactive”. For the same compound, the compound was called inactive in [7], in assay [8] and in [10].

On to `Cc1cccc(C)c1NC(=O)CN1CCCC1`, for which the Potency entry in assay [1], in assay [2], in [3], in assay [4], in assay [5] and in assay [6] was “inactive” each time. Further, the Potency entry in [9] is “inactive”. The compound was classed as inactive in assay [7], in [8] and in assay [10].

For `O=C(Cl)c1cc(Cl)cc(Cl)c1`, the Potency entry in [1], in assay [2], in [3], in assay [4], in assay [5] and in [9] was “inactive” throughout. The compound was classed as inactive in assay [7], in assay [8] and in assay [10].

In the case of `CC(C)NC(=O)c1ccccc1N`, the Potency result in assay [1], in assay [2], in assay [3], in [4], in assay [5] and in assay [6] was “inactive” throughout. Besides, the result in assay [7], in assay [8] and in assay [10] was inactive.

In the case of `N#CCCCC(C#N)CCC#N` (stereo unspecified), the Potency result in [1], in assay [2], in [3], in assay [4], in [5] and in assay [6] was “inactive” in each case. For the same compound, the Potency result in assay [9] was “inactive”. For the same compound, the compound was called inactive in [7] and in assay [10].

`CC(C)=CCC/C(C)=C/C=N/O`: the Potency entry in [1], in assay [2], in [3], in assay [4], in assay [5] and in assay [6] was “inactive” in each case. In addition, in assay [9], the Potency result is “inactive”. The outcome in [7] and in assay [10] was inactive.

Take `CCC(=O)O[C@@H]1C[C@H]2CC[C@]1(C)C2(C)C`: the Potency result in assay [1], in assay [2], in [3], in [4], in assay [5] and in assay [6] was “inactive” throughout. Also, in [9], the Potency entry is “inactive”. Also, the outcome in assay [7] and in assay [10] was inactive.

For `COc1ccc(/C=C/S(=O)(=O)NC(=O)c2ccc(C)cc2Cl)cc1`, the values for the Potency in assay [1], in assay [2] and in [6] were 30.6 µM (active), 21.7 µM (active) and 61.1 µM (active), respectively. The Potency result in assay [3], in [4], in assay [5] and in [9] was “inactive” throughout. The call in [7] and in [10] was inactive.

`O=C(O)c1cc(C(=O)O)cc([N+](=O)[O-])c1`: the Potency result in assay [1], in assay [2], in assay [3], in [4], in assay [5] and in [6] was “inactive” each time. Moreover, the Potency result in [9] is “inactive”. Also, the compound was classed as inactive in assay [7], in [8] and in assay [10].

Consider `CCCCCCCCCC(C)C=O` (stereo unspecified), for which the Potency result in [1], in assay [2], in [3], in assay [4], in [5] and in [6] was “inactive” throughout. Besides, the Potency entry in assay [9] was “inactive”. For the same compound, the outcome in assay [7], in [8] and in assay [10] was inactive.
